D1 ag: Allosteric Agonists of the Human D1 Dopamine Receptor: qHTS | D(1A) dopamine receptor (Homo sapiens), P21728 | activation, % at 2 µM | 1% of 360,000 active | HEK293 T-REx D1 cells, calcium flux, agonist mode; also: 0% is about no effect
Target sequence (P21728 whole entry, looked up): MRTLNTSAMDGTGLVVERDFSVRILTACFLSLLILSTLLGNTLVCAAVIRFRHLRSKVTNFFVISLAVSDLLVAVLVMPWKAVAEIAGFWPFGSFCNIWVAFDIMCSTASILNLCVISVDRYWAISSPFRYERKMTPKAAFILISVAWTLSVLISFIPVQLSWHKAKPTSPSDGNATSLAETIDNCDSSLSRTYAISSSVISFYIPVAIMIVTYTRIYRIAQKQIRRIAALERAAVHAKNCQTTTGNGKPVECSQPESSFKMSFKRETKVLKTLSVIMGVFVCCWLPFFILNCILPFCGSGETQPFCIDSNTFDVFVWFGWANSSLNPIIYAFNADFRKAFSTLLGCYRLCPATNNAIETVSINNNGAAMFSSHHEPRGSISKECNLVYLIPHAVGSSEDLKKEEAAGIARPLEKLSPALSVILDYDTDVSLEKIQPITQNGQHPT
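Agonism was scored from calcium flux recorded over 180 s (1 read/s) after pintool compound addition, following a 10-cycle baseline. Cells were inducible force-coupled HEK293 TREx D1, plated overnight at 30 C and loaded with no-wash calcium dye.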
D1 PAM: Potentiators of Human D1 Dopamine Receptor: qHTS; 0.036% of 360,000 active; HEK293 TREx D1 cells, calcium flux, dopamine EC20 potentiation; potentiation, % at 10 µM; AID 504651, 2011; in the data active = potentiation above about 30%; also: 0% is about no effect
D1 antagonist: Antagonist of Human D 1 Dopamine Receptor: qHTS | 3.2% of 360,000 active | activity change, negative = inhibition, % at 10 µM | HEK293 TREx D1 cells, calcium flux, dopamine EC80; active compounds read low | AID 504652, 2011; in the data active = activity change below about -30%; also: % is scaled to controls: 0 for no effect and ±100 for the full control effect
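Antagonism measured as reduced calcium response to an EC80 dopamine addition following 180 s compound pre-read; cells were inducible HEK293 Trex D1 plated overnight at 30 C, read kinetically at 1 cycle/sec.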
TRHR agonist: qHTS for Small Molecule Agonists and Allosteric Enhancers of Human TRH Receptor: Primary Screen for Agonists. Thyrotropin-releasing hormone receptor (Homo sapiens), P34981. TRHR cells, calcium flux fluo-8, FDSS agonist mode. activation, % at 2 µM. 0.18% of 360,000 active. AID 493084, 2011; also: 0% is about no effect
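Fluo-8-loaded TRHR cells; 10 s baseline, compound added, kinetic Ca2+ fluorescence read 1/s, agonist mode.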
TRHR PAM: qHTS for Small Molecule Agonists and Allosteric Enhancers of Human TRH Receptor: Primary Screen for Enhancers; Thyrotropin-releasing hormone receptor (Homo sapiens), P34981; enhancement, % at 2 µM; TRHR cells, fluo-8 calcium fluorescence, EC20 TRH enhancement; 0.66% of 360,000 active; AID 493056, 2011; in the data active = enhancement above about 30%; also: 0% is about no effect
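Enhancer read-out: after compound pinning and an initial kinetic agonist-mode read, an EC20 of TRH (10 nM final) was injected and fluo-8 calcium signal (Ex 480/Em 530) followed at 1 s/cycle for 100 cycles in TRHR-expressing cells.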
The depositor's hits bear a star; ! = a repeat was not active. This is a sample that favours compounds with a hit; in the whole collection about 4.7% have one here. Rule as the data show it, unless noted: active = activation above about 30%; inactive = the rest.

How did Cc1ccc(/C=N/NC(=O)c2nnn(-c3nonc3N)c2-c2ccc3c(c2)OCO3)s1 do in these assays?
D1 ag: 48.5*; D1 PAM: 35.5*; D1 antagonist: 70.9; TRHR agonist: 0.4; TRHR PAM: 7.2

Results for COc1ccccc1C(=O)n1nc(-c2ccco2)nc1SC ?
D1 ag: 1.7; D1 PAM: -11.4; D1 antagonist: -34.4*; TRHR agonist: -0.3; TRHR PAM: -2.6

What do the screens show for `CC(CNC(=O)c1ccc(OC2CCN(Cc3ccccn3)CC2)cc1)Oc1cccnc1` (centres undefined)?
D1 ag: 0.0; D1 PAM: 1.3; D1 antagonist: 4.4; TRHR agonist: 0.3; TRHR PAM: 0.2

Results for Cc1nc2ncnn2c(C)c1CCC(=O)O ?
D1 ag: 0.6; D1 PAM: -2.2; D1 antagonist: -37.5*; TRHR agonist: -0.4; TRHR PAM: -5.1

How did Cc1ccnc2nc(C(=O)NC3CCCc4ccccc43)nn12 (centres undefined) do in these assays?
D1 ag: 2.8; D1 PAM: -0.9; D1 antagonist: -51.8*; TRHR agonist: -0.5; TRHR PAM: 0.5

How did CCN1CCN(Cc2c(O)ccc3c(=O)c(Oc4ccccc4C(C)C)c(C(F)(F)F)oc23)CC1 do in these assays?
D1 ag: 4.7; D1 PAM: -1.6; D1 antagonist: 3.5; TRHR agonist: -0.5; TRHR PAM: -1.1

What do the screens show for `COc1ccccc1CNC(=O)c1ccc2c(c1)nnn2C1CCCC1`?
D1 ag: 2.8; D1 PAM: -2.5; D1 antagonist: 24.8; TRHR agonist: -0.5; TRHR PAM: -2.8

Results for Cc1ccc(S(=O)(=O)N2CCCC(C(=O)Nc3ccc(C(=O)O)cc3)C2)cc1Cl (centres undefined) ?
D1 ag: 2.2; D1 PAM: -11.6; D1 antagonist: -33.1*; TRHR agonist: 0.1; TRHR PAM: -1.8

Results for CC(C)C(=O)OCc1cc(=O)n2nc(C3CCCCC3)sc2n1 ?
D1 ag: 1.1; D1 PAM: -5.3; D1 antagonist: -8.0; TRHR agonist: -0.1; TRHR PAM: 4.1

How did Cc1nc(N2CCOCC2)c(C#N)c(C)c1Br do in these assays?
D1 ag: -3.6; D1 PAM: 0.8; D1 antagonist: 16.8; TRHR agonist: -0.9; TRHR PAM: -2.1

Results for COc1ccc(-c2cc3ccc(OC(C)C(=O)O)cc3oc2=O)cc1 (centres undefined) ?
D1 ag: 4.1; D1 PAM: -6.0; D1 antagonist: -30.5*; TRHR agonist: 0.5; TRHR PAM: 5.2

How did CCc1cc2cc(C)ccc2nc1SCC(=O)NNC(=O)c1ccco1 do in these assays?
D1 ag: 33.9*; D1 antagonist: 11.5; TRHR agonist: -1.3; TRHR PAM: 0.6

What do the screens show for `CCOc1ccc(S(=O)(=O)N(C)CC(=O)NCc2ccc3c(c2)OCO3)cc1`?
D1 ag: 0.8; D1 PAM: -2.2; D1 antagonist: -26.7; TRHR agonist: 0.0; TRHR PAM: 3.3

Results for Cc1ccc(C(=O)O)cc1NCc1ccncc1 ?
D1 ag: -0.4; D1 PAM: 0.0; D1 antagonist: 1.1; TRHR agonist: 0.6; TRHR PAM: 30.3*

Results for Cc1ccc(NC(=O)CN(C)C(=O)Cn2c(=O)oc3ccccc32)cc1 ?
D1 ag: 0.3; D1 PAM: -1.1; D1 antagonist: -0.7; TRHR agonist: 1.6; TRHR PAM: 31.2*

Results for C=CCn1c(SCc2ccccc2Cl)nnc1-c1sc2nc(C)cc(C)c2c1N ?
D1 ag: 1.3; D1 PAM: -0.8; D1 antagonist: 6.6; TRHR agonist: 0.6; TRHR PAM: 1.8

From PubChem BioAssay
